# HSF1 inhib: HSF1 inhibition; NIH3T3-HGL HSE-luciferase, MG132-induced, luminescence 8 h; hits give low values; activity change, negative = inhibition, % at 7.5 µM (by protocol); hit rate 0.77% among 300,000;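 active = more than half of replicate wells show activity change below -50%, luminescence cut by over half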;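 note: luciferase reports HSF-1 transcriptional activity via heat shock element; 0% = median of DMSO wells and -100% = zero luminescence signal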
# GAA850 FXN act: frataxin GAA850 promoter activation. HEK293 lucGAA850 FXN promoter luciferase reporter, 24 h; percent of 10 µM SAHA response. activation, % at 6 µM. hit rate 0.56% among 360,000. AID 540364;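 active = activation above the average of all compounds screened plus 3 SD, cutoff fixed separately per campaign, cut at about 7.5% in these data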;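 note: 0% = DMSO wells and 100% = 10 µM SAHA wells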
# PG9 binder: small molecules binding HIV-1 gp120 antibody PG9. TR-FRET gp120-PG9 antibody binding. inhibition, % at 6.7 µM. hit rate 0.43% among 360,000. AID 624416; in the data active = inhibition above about 8.5%
# HSP90 inh: inhibitors of HSP90 luciferase refolding in rabbit reticulocyte lysate. AID 1789. hit rate 0.91% among 290,000. luciferase refolding luminescence, 3 h. inhibition, % at 5.6 µM;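 active = inhibition above the screen-wide mean plus 3 SD, computed separately per campaign, cut at about 16% in these data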;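 note: 0% = DMSO wells and 100% = 60 µM geldanamycin wells; inhibitors lower the luminescence because luciferase stays unfolded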
# SMARCA2 act: activators of SMARCA2 function; activation, % at 9.1 µM; MG213 cells, MMTV-luciferase reporter, dexamethasone, overnight; hit rate 1% among 370,000; in the data active = activation above about 7.8%;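 note: 0% = vehicle wells and 100% = reference activator wells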
# AI-2 QS mod: modulates the Vibrio harveyi AI-2 quorum sensing system | Vibrio harveyi JMH597 AI-2 luminescence/OD600 ratio, 9 h; hits give low values; strain lacks LuxN and CqsS sensors; 0 = neutral-control median | activity change, % at 7.5 µM | hit rate 0.4% among 300,000 | AID 2094; in the data active = activity change below about -75%, passing the limit was not always enough;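 note: luminescence divided by OD600 gain over 9 h not by final OD600 alone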
# * marks the source's active call; other numbers are inactive results; ? = inconclusive; / = no result given. Rows were chosen to be rich in hits. Some 3.4% of all compounds tested hit in one or more screens of this group.
SMILES,HSF1 inhib,GAA850 FXN act,PG9 binder,HSP90 inh,SMARCA2 act,AI-2 QS mod
CCOc1ccc(N2CSC(=S)N(c3ccc(OCC)cc3)C2)cc1,-65*,0,-2,1,-2,20
O=C1OC(Nc2cc(Br)cc3cccnc23)c2ccccc21 (stereo unspecified),8,-1,-8,17*,-7,37
COc1ccc(C#Cc2ccc3c(c2)c(=O)c2ccccc2n3C)cc1,-2,2,-1,-4,0,22
O=[N+]([O-])c1ccc(O)c(C=Nc2ccc3c(c2)OCCO3)c1,-64*,-2,-1,0,-1,22
CC(=O)Nc1ccc(Nc2ncnc3c2cnn3-c2cccc(C)c2)cc1,8,-1,0,-5,7.9*,5
CCCCN1CC(COCc2ccccc2)Oc2cccc(NCc3cc(OC)c(OC)c(OC)c3)c2S1(=O)=O (stereo unspecified),/,/,0,/,-3,/
CC(C)C[C@H]1COc2cccc(F)c2S(=O)(=O)N1C,/,/,/,/,4,/
CC(C)[C@H](NC(=O)CC1CCCC1)C(=O)N1CCC[C@H]1C(=O)NCc1ccccc1,/,/,0,/,1,/
CC(=O)OC12CCCN(C1)/C(=C/c1cccc(Cl)c1)C2 (stereo unspecified),/,/,/,/,0,/
Cc1csc(NC(=O)CCCSc2nc3ccccc3s2)n1,-11,1,0,1,-3,14
Nc1ccccc1SC(CC(=O)c1ccccc1)c1ccc([N+](=O)[O-])cc1 (stereo unspecified),/,8.0*,1,/,-1,/
O=C(CNC(=O)C12CC3CC(CC(C3)C1)C2)NC1=NCCS1,-12,1,1,0,1,-11
Nc1sc(-c2ccccc2)n[n+]1Cc1cccc2cccnc12,22,1,0,2,0,-88*
CCc1cc2c(SCC(=O)c3ccc(C)cc3)ncnc2s1,-3,1,1,0,0,12
CCOC(=O)c1c2c3c(cccc3[nH]c1=O)C(=O)c1ccccc1-2,-13,0,-2,1,5,34
Cc1cccc(C)c1-n1nnnc1C(c1ccnc2ccccc12)N1CCN(c2ccccc2F)CC1 (stereo unspecified),/,/,0,/,0,/
Cc1ccc(C(=O)Nc2ccccc2C(=O)N2CCCCCC2)cc1,10,2,-2,-2,0,4
Cc1ccc(-n2nc3c(=O)n(CCCC(=O)N4CCC(C(N)=O)CC4)nc(C)c3c2C)cc1,-52*,2,-1,2,0,6
CCC(C)c1ccc(O)c(NC(=O)c2cncc(Br)c2)c1 (stereo unspecified),-3,3,-1,3,-2,-85*
O=C(N1CCOCC1)N1CC[C@H]2[C@H](CCCN2Cc2ccccc2)C1,/,/,/,/,-1,/
COC(=O)[C@]1(C#N)CC(=O)N(Cc2ccc(Cl)cc2)[C@@H]1c1ccc(OC)cc1,/,/,/,/,-4,/
Cc1oc(-c2ccccc2)cc1C(=O)Nc1cccc(C(=O)O)c1,-15,0,0,2,-1,33
C#CCNC(=O)C[C@H]1C[C@@]2(C(=O)OC)C(=C[C@H](C(C)C)O[C@@H]2C2CC2)N(Cc2ccccc2)C1=O,/,/,0,/,-1,/
CCCCC(=O)NC(c1ccc(N(C)C)cc1)c1ccc2cccnc2c1O (stereo unspecified),-45,-6,0,19*,-4,/
Cn1c(/C=C/c2ccc([N+](=O)[O-])o2)nc2ccccc2c1=O,44,-13,/,1,/,-229*
SMILES,HSF1 inhib,GAA850 FXN act,PG9 binder,HSP90 inh,SMARCA2 act,AI-2 QS mod
O=C(NCc1ccccc1Cl)C1CCN(S(=O)(=O)N2CCCC2)CC1,-69*,0,0,1,-5,3
O=C(Nc1nnc(SCCN2CCOCC2)s1)C1CC(=O)N(c2ccccc2)C1 (stereo unspecified),-1,1,-3,1,-1,12
O=C(NCCc1ccc(Cl)cc1)c1ccc2c(c1)ncn2C1CCCCC1,/,/,/,/,-7,/
O=C(COc1ccccc1)Nc1nnc(-c2ccc(Cl)cc2)o1,-4,2,-2,-3,-1,-90*
Cc1cc(Br)c2[nH]cc(CCNC(=O)c3ccco3)c2c1,-69*,1,-2,-6,-1,18
COc1ccc(CNC(=O)C2CCN(S(=O)(=O)c3ccc4c(c3)C(C)(C)C(=O)N4C)CC2)cc1,-84*,2,-1,4,-7,8
Clc1ccc(Cn2nnc(-c3ccccc3)n2)cc1,20,0,-1,0,1,-81*
CC1(C)CC(=O)N(CC(=O)N2CCN(Cc3ccc4c(c3)OCO4)CC2)c2ccccc2S1(=O)=O,/,/,/,/,-7,/
CC1=CC2C(C(O)CC3(C)C2CC(C)C32OCOC23COCO3)C2(C)C/C(=C\O)C(=O)C=C12 (stereo unspecified),94*,-3,-2,/,-8,/
Cc1cc(C(=O)COC(=O)CNC(=O)c2ccccc2)c(C)n1CC1CCCO1 (stereo unspecified),-50*,-8,0,5,-7,17
O=C(COc1ccc(Cl)cc1)N1CCCC1,-71*,2,-2,-2,0,7
C=CCn1c(Cc2cccs2)nnc1SCC(=O)Nc1ccc(C)cc1,/,/,/,/,-6,/
CCOc1ccc(NCc2nnc(SCC(=O)Nc3cc(C)on3)n2-c2ccccc2OC)cc1,-36,1,/,5,/,19
CCCCNC(=O)c1ccc(Cn2c(=S)[nH]c3c([nH]c4ccc(OC)cc43)c2=O)cc1,-71*,3,-1,-1,-3,-22
Oc1c(C(Nc2nccs2)c2ccc(C(F)(F)F)cc2)ccc2cccnc12 (stereo unspecified),-59*,-7,1,2,-3,?
Cc1ccc(S(=O)(=O)N(CC(=O)N2CCc3ccccc3C2)c2ccc(Cl)c(Cl)c2)cc1,-88*,-1,-1,-1,-3,12
Nn1c(SCC(=O)Nc2cc(C(F)(F)F)ccc2Cl)nnc1-c1n[nH]c2c1CCC2,/,/,/,/,-6,/
Cc1ccc(N2CC(C(=O)Nc3nnc(SCCN4CCOCC4)s3)CC2=O)cc1 (stereo unspecified),-55*,0,0,1,-1,5
COc1ccc(CC(NC(C)=O)C(=O)NC2CCN(c3nc(C)cc(C)c3C#N)CC2)cc1 (stereo unspecified),-6,2,-2,-2,1,21
Nc1ccn([C@@H]2O[C@H](C(=O)N3CCN(C(=O)C(F)(F)F)CC3)[C@@H](O)[C@H]2O)c(=O)n1,/,/,0,/,-2,/
COC(=O)C[C@](O)(CCCC(C)(C)O)C(=O)O[C@@H]1C(OC)=C[C@]23CCCN2CCc2cc4c(cc2[C@H]13)OCO4,-73*,/,/,/,/,0
N#CC1=C(N)Oc2cc(N)ccc2C1c1ccccc1Cl (stereo unspecified),-61*,4,-2,0,-3,27
COC(=O)[C@]12C[C@H](CC(=O)NCc3cccs3)C(=O)N(Cc3cccc4ccccc34)C1=C[C@H](C1CCCC1)O[C@@H]2C,/,/,/,/,-3,/
CCNC(=O)CN1C(=O)NC2(CCOc3ccccc32)C1=O (stereo unspecified),-6,0,1,2,-1,17
CC1CCCC(C)N1C(=O)CSc1ccc(-c2ccc3c(c2)OCCO3)nn1 (stereo unspecified),-88*,5,0,-2,0,13

# High-throughput results: PubChem BioAssay, several laboratories
